Assay outcomes (PubChem BioAssay)
Most compounds without a hit are left out; they make up all but 1.4% or so of the library.
NFkB transloc inh – blocks IL-1B driven NFkB nuclear translocation in HUVEC cells; HUVEC IL-1B NFkB p65 nuclear translocation imaging; inhibition, % at 2 µM; 94,000 compounds, 0.43% hits; AID 796;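 active means inhibition above about 30% together with a positive call from visual inspection of the well image, limit read from the data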;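 further: nuclear over cytoplasmic p65 intensity ratio measured by imaging; 0% = IL-1B stimulated DMSO wells and 100% = unstimulated DMSO wells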
IL1B NFkB pot – enhances IL-1B driven NFkB nuclear translocation; HUVEC IL-1B NFkB p65 nuclear translocation imaging; activation, % at 2 µM; 94,000 compounds, 0.3% hits;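 active means activation above 40%, about the mean plus 3 SD, also judged a hit on visual image review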;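 further: percent activation is computed from the nuclear over cytoplasmic p65 intensity ratio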
Pyk2 oligo antag – blocks oligomerization of human Pyk2 in cells; Q293 cells, Pyk2 FERM NanoBiT luminescence; active compounds read low; z-score (the deposit names both 25 µM and 10 µM); 99,000 compounds, 0.83% hits; Q14289;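 active means Z-score of -3 or lower, scaled per plate to the spread of control and sample wells; inactive means z-score above -3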;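 further: negative z-score means lost luminescence so less FERM oligomerization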
Target sequence (Q14289 whole entry, looked up): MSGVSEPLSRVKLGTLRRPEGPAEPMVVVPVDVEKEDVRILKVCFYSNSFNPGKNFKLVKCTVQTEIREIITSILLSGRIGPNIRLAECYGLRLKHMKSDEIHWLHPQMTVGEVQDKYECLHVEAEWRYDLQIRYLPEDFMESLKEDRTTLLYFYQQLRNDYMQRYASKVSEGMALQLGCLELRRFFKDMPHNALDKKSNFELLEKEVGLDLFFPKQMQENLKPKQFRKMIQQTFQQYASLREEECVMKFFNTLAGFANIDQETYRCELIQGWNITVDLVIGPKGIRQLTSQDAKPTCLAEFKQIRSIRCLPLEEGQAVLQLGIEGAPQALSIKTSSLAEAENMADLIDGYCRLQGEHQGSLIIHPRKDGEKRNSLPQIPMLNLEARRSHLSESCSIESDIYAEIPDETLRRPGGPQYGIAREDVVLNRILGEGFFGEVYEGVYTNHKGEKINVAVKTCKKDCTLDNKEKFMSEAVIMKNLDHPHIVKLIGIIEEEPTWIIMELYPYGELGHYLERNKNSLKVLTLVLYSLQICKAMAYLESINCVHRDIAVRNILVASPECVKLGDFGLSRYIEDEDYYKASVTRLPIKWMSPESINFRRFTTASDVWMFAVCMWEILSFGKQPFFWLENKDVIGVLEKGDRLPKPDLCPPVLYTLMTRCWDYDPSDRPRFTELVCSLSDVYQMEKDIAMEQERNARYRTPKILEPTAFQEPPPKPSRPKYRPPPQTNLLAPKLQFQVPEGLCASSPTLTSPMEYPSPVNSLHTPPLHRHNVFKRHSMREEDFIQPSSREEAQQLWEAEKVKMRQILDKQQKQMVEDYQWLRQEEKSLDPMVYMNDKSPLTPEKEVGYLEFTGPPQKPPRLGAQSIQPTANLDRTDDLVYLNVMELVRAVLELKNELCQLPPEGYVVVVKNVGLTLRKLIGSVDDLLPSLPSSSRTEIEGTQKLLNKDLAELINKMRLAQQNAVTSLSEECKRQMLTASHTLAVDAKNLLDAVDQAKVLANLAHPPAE
Phagocyt inh – blocks phagocytosis by macrophages | J774A.1 macrophage IgG-bead phagocytosis, imaging | inhibition, % at 5 µM | 110,000 compounds, 0.07% hits;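 active means inhibition above the mean of the plate negative controls plus 5 SD, cut at about 13% in these data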;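 further: phagocytic index as fraction of beads internalized from green versus red external bead signal; plate controls were DMSO negative control for no effect and cytochalasin-D positive control for full effect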
HUVEC tox IL1B – toxic to HUVEC cells under IL-1B stimulation. cell count reduction, % at 2 µM. AID 845. 94,000 compounds, 0.41% hits. HUVEC cell count loss, Hoechst imaging, IL-1B stimulated;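 active means cell count reduction more than 3 SD above the screen-wide mean, cut at about 70% in these data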;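 further: normalized per plate to untreated control cells as the no-loss baseline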
An asterisk follows results filed as active; nt = not tested or not shown.

SMILES | NFkB transloc inh | IL1B NFkB pot | Pyk2 oligo antag | Phagocyt inh | HUVEC tox IL1B
Cc1ccc(C)c(/C(O)=C2/C(=O)C(=O)N(CCN3CCOCC3)C2c2ccc(C)o2)c1 (stereo not drawn) | -107.4 | 107.4* | -0.3 | -1.8 | -6.5
Cc1ccc(C2(c3ccc(C)cc3)CC2C(=O)Nc2ccc([N+](=O)[O-])cc2O)cc1 (stereo not drawn) | nt | nt | -3.36* | 0.0 | nt
COc1ccc(NC(=O)C2CCN(S(C)(=O)=O)CC2)cc1 | 42.5* | -42.5 | 0.6 | 1.5 | -129.8
COc1ccccc1N1CCN(C(=O)c2cc3n(n2)C(C(F)(F)F)CC(c2ccco2)N3)CC1 (stereo not drawn) | nt | nt | 0.35 | -1.8 | nt
COc1ccc(-c2oc(NC(=O)CSc3ncn[nH]3)c(C#N)c2-c2ccc(OC)cc2)cc1 | -8.4 | 8.4 | -4.04* | 1.3 | 1.2
O=C(c1cc2ccccc2oc1=O)N1CCN(Cc2ccc3c(c2)OCO3)CC1 | 19.3 | -19.3 | 0.26 | -0.3 | -4.7
O=C(CC(=O)c1ccccc1)Nc1cc(C(F)(F)F)ccc1Cl | nt | nt | nt | -11.1 | nt
CN(NC(=O)COc1ccccc1)c1ccccc1 | nt | nt | nt | -11.5 | nt
COc1cccc(Oc2cnc(N)nc2-c2ccc(OC)cc2O)c1 | -4.5 | 4.5 | -3.87* | -1.2 | 17.8
NC(=O)CCCc1nc(-c2ccccc2Cl)no1 | 13.7 | -13.7 | 0.42 | -2.3 | -16.4
COc1ccc(C2CC(=O)C=C(NCCC(C)C)C2)cc1 (stereo not drawn) | -51.7 | 51.7* | 0.29 | nt | -8.9
COc1ccc(N2CCN(C(c3ccccc3OC)c3nnnn3Cc3ccco3)CC2)cc1 (stereo not drawn) | -0.2 | 0.2 | -3.22* | -1.1 | -30.5
COc1cccc(N2CCN(c3c4c(nc5ncnn35)CCC4)CC2)c1 | 30.2* | -30.2 | 0.02 | 2.5 | 36.4
CC(=O)c1cccc(NC(=O)C2CCCN(S(=O)(=O)c3ccccc3)C2)c1 (stereo not drawn) | -9.9 | 9.9 | -0.18 | -0.4 | 16.7
Cc1c(C(=O)N/N=C/c2ccc(O)cc2)sc(=S)n1C | nt | nt | nt | -2.5 | nt
COc1ccc(C(=O)N/N=C/c2ccc3cccc(OCc4ccccc4)c3n2)cc1 | 5.1 | -5.1 | -3.99* | -1.0 | 32.7
CCC(Sc1ccc2nnc(-c3ccc(F)cc3)n2n1)C(=O)OC (stereo not drawn) | 3.2 | -3.2 | -0.61 | -1.1 | 82.2*
Cc1cc(C)cc(OCC(=O)Nc2ccc(F)cc2)c1 | 3.6 | -3.6 | -0.65 | -3.2 | 84.5*
COc1ccc(N2CCN(S(C)(=O)=O)CC2)cc1 | nt | nt | 0.22 | 1.7 | nt
Cc1ccc(-n2c(O)c(C=NC3CCS(=O)(=O)C3)c3ccccc3c2=O)cc1C (stereo not drawn) | -42.6 | 42.6* | 0.44 | -1.3 | 38.6
O=C(CCCc1ccccc1)NCCCN1CCOCC1 | 4.1 | -4.1 | 1.21 | -0.6 | 2.5
O=C(c1ccc(F)cc1)c1c[nH]c(C(=O)NCc2ccco2)c1 | -2.6 | 2.6 | -0.03 | -0.1 | 2.4
CCc1cc2cc(C)cc(C)c2nc1SCC(=O)N1CCCC1 | -32.7 | 32.7 | -0.47 | nt | 94.8*
CCOC(=O)N1CCC(N2C(=O)c3ccccc3C2Nc2ccc(C)cc2)CC1 (stereo not drawn) | 4.0 | -4.0 | nt | -0.4 | -31.5
O=C(c1cc2ccccc2oc1=O)N(Cc1ccccc1)Cc1ccc2c(c1)OCO2 | -6.4 | 6.4 | -3.14* | nt | 17.0
SMILES | NFkB transloc inh | IL1B NFkB pot | Pyk2 oligo antag | Phagocyt inh | HUVEC tox IL1B
COc1ccccc1C(=O)Nc1nc(N)n(-c2ccccc2)n1 | 8.5 | -8.5 | -0.49 | nt | -5.6
O=C(Cn1nc(Cc2ccncc2)c2ccccc2c1=O)N1CCc2ccccc2C1 | -72.1 | 72.1* | nt | -0.6 | 3.6
Cc1ccccc1Nc1nc(N)nc(COC(=O)c2ccc(S(=O)(=O)N(C)C)cc2)n1 | nt | nt | nt | -4.3 | nt
C=CCNc1nc(N)c(C(=O)Nc2cc(C)on2)s1 | 10.1 | -10.1 | 0.12 | -0.6 | 77.2*
Cc1ccc(-c2ccc(=O)[nH]n2)cc1 | 98.5* | -98.5 | -0.11 | nt | 82.3*
Cc1occc1C(=O)NC1CCCc2ccccc21 (stereo not drawn) | 6.6 | -6.6 | -0.46 | -0.4 | 79.5*
Cc1ccccc1N(CC(N)=O)S(C)(=O)=O | -19.3 | 19.3 | 0.57 | 0.2 | -8.2
O=c1c2ccccc2nc(SCc2cn3ccsc3n2)n1-c1ccc(F)cc1 | -17.7 | 17.7 | -3.26* | -0.8 | -10.3
CCc1ccc(Nc2ncccc2C#N)cc1 | -84.5 | 84.5* | 1.79 | nt | -4.0
CCC(C)(C)n1nnnc1C(c1cc2ccc(OC)cc2[nH]c1=O)N1CCc2ccccc2C1 (stereo not drawn) | -1.0 | 1.0 | -0.05 | 0.3 | 44.9
